Measured values: PubChem BioAssay (NCATS)
Values joined by “and” are separate entries in the source; they are usually repeats but may differ in a detail not shown here. Identical values can stand only once. Active and inactive are the calls of the source. Where a call stands in place of a potency, no number is given. Unless noted, the call rests on the fitted dose curve; in most records, active means well fitted curve in the direction sought with a large enough effect; inconclusive means small, poorly fitted or top-dose-only effect, or another doubt; inactive means no such curve, though single readings can be large; an effect the other way counts as inactive or inconclusive.

Tests used:
[1] = target: DNA dC->dU-editing enzyme APOBEC-3G (Homo sapiens) (UniProt Q9HC16); assay: qHTS for inhibitors of Vif-A3G interactions: Validation (AID 588379)
Sequence of DNA dC->dU-editing enzyme APOBEC-3G (Homo sapiens) (Q9HC16 whole entry, looked up): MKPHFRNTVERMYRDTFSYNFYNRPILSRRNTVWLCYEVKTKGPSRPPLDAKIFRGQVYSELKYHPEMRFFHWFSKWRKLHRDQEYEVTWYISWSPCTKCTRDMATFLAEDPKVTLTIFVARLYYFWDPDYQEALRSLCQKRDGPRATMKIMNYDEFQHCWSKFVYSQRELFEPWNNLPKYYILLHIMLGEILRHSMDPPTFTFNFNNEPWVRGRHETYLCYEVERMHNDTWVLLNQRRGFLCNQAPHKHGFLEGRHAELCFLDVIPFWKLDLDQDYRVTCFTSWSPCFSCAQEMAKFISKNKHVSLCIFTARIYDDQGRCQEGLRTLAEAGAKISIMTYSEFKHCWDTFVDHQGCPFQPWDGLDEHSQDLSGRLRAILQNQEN
How it was run: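 HeLa cells stably expressing Vif and A3G-eYFP, 700 cells/well, incubated overnight at 37 deg C, then exposed to compound overnight at 37 deg C. Inhibition of Vif-mediated degradation read as increased yellow fluorescence (Ex 488/Em 500-530) by laser-scanning cytometry.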

[2] = qHTS for Inhibitors of ATXN expression: Validation (AID 588378); further: potency means the concentration at half of the fitted maximal effect; nearly all actives have a fitted effect of over 75% in size
How it was run: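 After a 2 h attachment and 24 h compound incubation, HEK293-ATXN2-FFLuc wells are read for fluorescence at 405 nm excitation/525 nm emission as a viability measure, then for Bright-Glo luminescence reflecting ATXN2 expression.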

[3] = target: Glucocorticoid receptor (Homo sapiens) (UniProt P04150); assay: qHTS assay for small molecule antagonists of glucocorticoid receptor signaling (AID 588533; active means well fitted inhibition curve with a large enough effect in the signal ratio, with a control signal flat, not every such curve was filed as active; inconclusive means small, poorly fitted or top-dose-only effect, or effect the other way, or a change in a side signal; the % refers to the signal ratio; further: potency means the concentration at half of the fitted maximal effect)
Sequence of Glucocorticoid receptor (Homo sapiens) (P04150 whole entry, looked up): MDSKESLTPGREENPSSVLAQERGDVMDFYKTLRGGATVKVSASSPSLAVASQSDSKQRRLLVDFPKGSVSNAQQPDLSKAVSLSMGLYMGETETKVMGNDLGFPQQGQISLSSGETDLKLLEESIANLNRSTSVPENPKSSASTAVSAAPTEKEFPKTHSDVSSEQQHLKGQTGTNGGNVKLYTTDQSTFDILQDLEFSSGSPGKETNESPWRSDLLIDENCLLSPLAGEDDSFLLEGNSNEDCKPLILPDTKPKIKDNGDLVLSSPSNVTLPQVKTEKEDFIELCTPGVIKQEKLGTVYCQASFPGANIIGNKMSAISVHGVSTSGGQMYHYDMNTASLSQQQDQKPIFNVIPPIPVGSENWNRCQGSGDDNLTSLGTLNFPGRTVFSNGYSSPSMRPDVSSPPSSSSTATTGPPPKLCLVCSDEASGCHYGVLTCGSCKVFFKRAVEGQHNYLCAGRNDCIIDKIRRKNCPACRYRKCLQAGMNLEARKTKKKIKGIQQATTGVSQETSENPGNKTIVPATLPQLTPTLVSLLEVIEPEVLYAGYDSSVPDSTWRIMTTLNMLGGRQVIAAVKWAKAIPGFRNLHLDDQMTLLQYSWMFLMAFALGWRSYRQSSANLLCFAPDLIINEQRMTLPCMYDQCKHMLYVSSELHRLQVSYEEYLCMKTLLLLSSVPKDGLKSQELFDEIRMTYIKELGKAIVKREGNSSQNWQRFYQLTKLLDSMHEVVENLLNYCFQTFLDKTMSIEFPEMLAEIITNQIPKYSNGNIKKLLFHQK
How it was run: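 Antagonist-mode qHTS: compound titrations added to GRE-bla HeLa cells, then dexamethasone 2 nM final; 18 h, 37 C. CCF4 FRET fluorescence normalized to dexamethasone and DMSO; IC50 from Hill fit.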

[4] = target: Estrogen receptor (Homo sapiens) (UniProt P03372); assay: qHTS assay for small molecule antagonists of estrogen receptor alpha signaling (AID 588513; active means well fitted curve in the direction sought with a large enough effect in the signal ratio, with a control signal flat, not every such curve was filed as active; inconclusive means small, poorly fitted or top-dose-only effect, or effect the other way, or a change in a side signal; inactive means no such curve, though single readings can be large or run the other way; the % refers to the signal ratio; further: potency means the concentration at half of the fitted maximal effect)
Sequence of Estrogen receptor (Homo sapiens) (P03372 whole entry, looked up): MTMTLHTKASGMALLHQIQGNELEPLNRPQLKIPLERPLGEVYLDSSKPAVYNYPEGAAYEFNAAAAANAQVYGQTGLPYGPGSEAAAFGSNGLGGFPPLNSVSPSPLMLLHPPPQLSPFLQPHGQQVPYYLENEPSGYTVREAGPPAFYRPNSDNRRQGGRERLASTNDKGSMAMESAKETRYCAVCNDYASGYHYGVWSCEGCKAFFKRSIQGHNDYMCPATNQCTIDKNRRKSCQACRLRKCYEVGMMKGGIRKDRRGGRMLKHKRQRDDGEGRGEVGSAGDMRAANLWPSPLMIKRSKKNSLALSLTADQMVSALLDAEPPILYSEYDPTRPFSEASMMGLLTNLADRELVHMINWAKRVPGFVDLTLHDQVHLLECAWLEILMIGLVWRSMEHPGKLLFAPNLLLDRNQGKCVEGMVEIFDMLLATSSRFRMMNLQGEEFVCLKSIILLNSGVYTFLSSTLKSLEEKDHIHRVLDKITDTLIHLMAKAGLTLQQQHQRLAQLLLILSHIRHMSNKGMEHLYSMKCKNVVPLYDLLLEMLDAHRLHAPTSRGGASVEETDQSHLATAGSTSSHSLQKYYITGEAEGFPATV
How it was run: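 Antagonist-mode qHTS in ER-alpha-UAS-bla HEK 293 cells: compound titration, 0.5nM estradiol for 18 h, CCF4 fluorescence, Hill-derived IC50.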

[5] = target: Ubiquitin carboxyl-terminal hydrolase 1 (Homo sapiens) (UniProt O94782); assay: Inhibitors of USP1/UAF1: Pilot qHTS (AID 504865); further: nearly all actives have a fitted effect of over 35% in size; further: potency means the concentration at half of the fitted maximal effect
Sequence of Ubiquitin carboxyl-terminal hydrolase 1 (Homo sapiens) (O94782 whole entry, looked up): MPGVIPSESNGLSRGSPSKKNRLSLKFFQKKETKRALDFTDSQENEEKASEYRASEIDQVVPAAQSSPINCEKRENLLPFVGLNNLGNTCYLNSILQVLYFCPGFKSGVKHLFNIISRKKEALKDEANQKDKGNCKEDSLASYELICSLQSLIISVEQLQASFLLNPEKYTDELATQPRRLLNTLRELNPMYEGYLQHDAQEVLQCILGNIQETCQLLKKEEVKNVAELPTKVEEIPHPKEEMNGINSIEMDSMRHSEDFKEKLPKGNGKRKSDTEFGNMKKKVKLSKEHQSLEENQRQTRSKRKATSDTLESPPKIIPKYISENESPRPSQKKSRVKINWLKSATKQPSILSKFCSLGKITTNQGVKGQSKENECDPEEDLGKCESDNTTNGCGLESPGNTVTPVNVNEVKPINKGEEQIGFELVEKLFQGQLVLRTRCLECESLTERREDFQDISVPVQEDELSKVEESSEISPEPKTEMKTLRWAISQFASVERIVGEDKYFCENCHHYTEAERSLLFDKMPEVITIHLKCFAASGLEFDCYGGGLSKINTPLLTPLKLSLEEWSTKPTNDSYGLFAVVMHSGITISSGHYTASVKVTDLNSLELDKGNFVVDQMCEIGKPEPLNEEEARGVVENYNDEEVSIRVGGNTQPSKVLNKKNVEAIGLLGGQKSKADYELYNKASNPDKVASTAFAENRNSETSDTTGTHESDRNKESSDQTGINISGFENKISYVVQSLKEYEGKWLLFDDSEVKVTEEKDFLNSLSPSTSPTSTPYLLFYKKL
How it was run: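 Enzyme-free wells gave the negative control, while test wells held 1nM USP1/UAF1 preincubated with compound for 15 min at room temperature. Ub-Rho at 150nM final started the reaction, and fluorescence at 480/540 nm was recorded kinetically.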

[6] = target: Estrogen receptor (Homo sapiens) (UniProt P03372); assay: qHTS assay for small molecule agonists of estrogen receptor alpha signaling (AID 588514; calls by dose curve; further: nearly all actives have a fitted effect of over 70% in size)
How it was run: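 ER-alpha-UAS-bla GripTite HEK 293 cells in medium with 2% charcoal/dextran-treated FBS were treated with compound titrations at 37 C for 18 hrs; beta-lactamase reporter read by CCF4 fluorescence after 2 hrs at RT.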

[7] = target: Bile acid receptor (Homo sapiens) (UniProt Q96RI1); assay: qHTS assay for small molecule antagonists of farnesoid X receptor signaling (AID 588526; calls by dose curve)
Sequence of Bile acid receptor (Homo sapiens) (Q96RI1 whole entry, looked up): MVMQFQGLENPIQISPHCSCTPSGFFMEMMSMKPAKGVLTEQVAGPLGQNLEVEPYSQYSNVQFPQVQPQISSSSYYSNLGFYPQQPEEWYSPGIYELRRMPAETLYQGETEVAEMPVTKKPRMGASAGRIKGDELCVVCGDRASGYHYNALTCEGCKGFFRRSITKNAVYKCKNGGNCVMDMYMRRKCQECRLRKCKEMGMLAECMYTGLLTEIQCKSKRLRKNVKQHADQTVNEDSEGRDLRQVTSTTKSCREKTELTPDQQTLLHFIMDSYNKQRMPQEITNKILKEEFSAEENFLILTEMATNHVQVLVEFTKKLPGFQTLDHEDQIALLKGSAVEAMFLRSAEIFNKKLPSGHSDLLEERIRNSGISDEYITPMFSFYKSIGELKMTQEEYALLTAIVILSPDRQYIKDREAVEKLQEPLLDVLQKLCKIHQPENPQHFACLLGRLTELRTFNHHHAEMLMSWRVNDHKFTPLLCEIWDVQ
How it was run: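 Antagonist mode: titrated compounds tested against chenodeoxycholic acid stimulation (normalized to 50 uM CDCA and DMSO) in GeneBLAzer HEK293T cells for 16 h. Beta-lactamase read by CCF4 fluorescence; IC50 from Hill fits.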

[8] = target: Bile acid receptor (Homo sapiens) (UniProt Q96RI1); assay: qHTS assay for small molecule agonists of farnesoid X receptor signaling (AID 588527; calls by dose curve; further: series mostly up to about 77 µM); conditions: HEK293T FXR-UAS-bla, beta-lactamase ratio, 16 h; stronger effect = higher value
How it was run: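 Read-out: beta-lactamase reporter fluorescence with CCF4 substrate in GeneBLAzer FXR-UAS-bla HEK293T cells, after 16 h compound exposure at 37 C. Response scaled between DMSO basal (0%) and chenodeoxycholic acid at 100 uM (100%).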

[9] = target: Peroxisome proliferator-activated receptor delta (Homo sapiens) (UniProt Q03181); assay: qHTS assay for small molecule agonists of peroxisome proliferator-activated receptor delta signaling (AID 588534; calls by dose curve)
Sequence of Peroxisome proliferator-activated receptor delta (Homo sapiens) (Q03181 whole entry, looked up): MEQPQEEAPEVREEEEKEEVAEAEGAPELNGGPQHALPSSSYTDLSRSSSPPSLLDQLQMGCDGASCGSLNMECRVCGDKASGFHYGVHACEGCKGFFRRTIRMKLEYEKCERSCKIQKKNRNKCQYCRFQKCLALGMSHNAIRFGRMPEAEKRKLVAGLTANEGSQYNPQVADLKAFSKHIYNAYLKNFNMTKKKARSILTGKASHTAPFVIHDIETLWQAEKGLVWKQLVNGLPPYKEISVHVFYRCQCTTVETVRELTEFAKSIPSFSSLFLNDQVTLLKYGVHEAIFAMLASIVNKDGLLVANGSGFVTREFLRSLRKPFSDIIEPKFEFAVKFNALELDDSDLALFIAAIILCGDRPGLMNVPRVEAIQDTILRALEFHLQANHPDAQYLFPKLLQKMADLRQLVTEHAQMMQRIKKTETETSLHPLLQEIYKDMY
How it was run: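 Cell-based beta-lactamase reporter assay run in agonist mode: cells seeded and incubated 5 hrs at 37 C, compounds added and incubated 18 hrs at 37 C. CCF4 dye fluorescence read after 2 hrs at RT; EC50 and efficacy from Hill fits.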

[10] = qHTS assay for small molecule antagonists of peroxisome proliferator-activated receptor delta signaling (AID 588535; active means well fitted inhibition curve with a large enough effect in the signal ratio, with a control signal flat, not every such curve was filed as active; inconclusive means small, poorly fitted or top-dose-only effect, or effect the other way, or a change in a side signal; inactive means no such curve, though single readings can be large or run the other way; the % refers to the signal ratio;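 on max response: cells co-treated with a PPAR-delta agonist as stimulator during compound exposure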); conditions: HEK293T PPARd-UAS-bla, beta-lactamase FRET ratio, 18 h; 460 nm channel
How it was run: (§1)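 Cells were seeded at 4000 per well in assay medium containing 2% charcoal/dextran FBS and held 5 hrs at 37 C. Compounds were then added for 18 hrs. CCF4 substrate was applied for 2 hrs at room temperature before fluorescence reading.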

[11] = target: Peroxisome proliferator-activated receptor delta (Homo sapiens) (UniProt Q03181); assay: as above
How it was run: as §1

[12] = target: Vitamin D3 receptor (Homo sapiens) (UniProt P11473); assay: qHTS assay for small molecule antagonists of vitamin D receptor signaling (AID 588541; calls by dose curve;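 further: receptor activated by calcitriol during compound treatment; series mostly up to about 77 µM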)
Sequence of Vitamin D3 receptor (Homo sapiens) (P11473 whole entry, looked up): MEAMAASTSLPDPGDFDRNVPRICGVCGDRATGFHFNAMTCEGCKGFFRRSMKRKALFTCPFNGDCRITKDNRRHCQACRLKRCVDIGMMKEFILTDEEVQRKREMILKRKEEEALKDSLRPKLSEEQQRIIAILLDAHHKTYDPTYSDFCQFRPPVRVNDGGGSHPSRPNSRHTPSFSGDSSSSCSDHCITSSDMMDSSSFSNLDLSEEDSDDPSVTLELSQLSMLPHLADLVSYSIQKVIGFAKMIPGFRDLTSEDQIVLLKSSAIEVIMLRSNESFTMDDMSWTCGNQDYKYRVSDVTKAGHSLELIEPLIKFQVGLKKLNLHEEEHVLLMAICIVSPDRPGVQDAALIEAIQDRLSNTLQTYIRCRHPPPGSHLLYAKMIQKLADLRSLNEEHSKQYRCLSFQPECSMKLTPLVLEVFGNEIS
How it was run: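 VDR-UAS-bla HEK293T cells in 2% charcoal-stripped FBS were stimulated with 1-alpha,25-dihydroxyvitamin D3 (3 nM final) plus compound for 16 h at 37 C. The beta-lactamase CCF4 readout was normalized to 50 nM agonist and DMSO, and Hill fits gave IC50.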

[13] = target: Vitamin D3 receptor (Homo sapiens) (UniProt P11473); assay: qHTS assay for small molecule agonists of vitamin D receptor signaling (AID 588543; calls by dose curve)
How it was run: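 Measured: β-lactamase reporter activity (CCF4, 405 nm excitation, 460/530 nm emission) in HEK293T VDR-UAS-bla cells after 16 h compound exposure at 37 °C. Normalization against 50 nM 1α,25-dihydroxyvitamin D3 and DMSO; Hill-fit EC50.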

[14] = target: Peroxisome proliferator-activated receptor gamma (Homo sapiens) (UniProt P37231); assay: qHTS assay for small molecule antagonists of peroxisome proliferator-activated receptor gamma signaling (AID 588537; active means well fitted inhibition curve with a large enough effect in the signal ratio, with a control signal flat, not every such curve was filed as active; inconclusive means small, poorly fitted or top-dose-only effect, or effect the other way, or a change in a side signal; the % refers to the signal ratio;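 further: reporter cells co-stimulated with 50 nM rosiglitazone agonist during compound treatment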)
Sequence of Peroxisome proliferator-activated receptor gamma (Homo sapiens) (P37231 whole entry, looked up): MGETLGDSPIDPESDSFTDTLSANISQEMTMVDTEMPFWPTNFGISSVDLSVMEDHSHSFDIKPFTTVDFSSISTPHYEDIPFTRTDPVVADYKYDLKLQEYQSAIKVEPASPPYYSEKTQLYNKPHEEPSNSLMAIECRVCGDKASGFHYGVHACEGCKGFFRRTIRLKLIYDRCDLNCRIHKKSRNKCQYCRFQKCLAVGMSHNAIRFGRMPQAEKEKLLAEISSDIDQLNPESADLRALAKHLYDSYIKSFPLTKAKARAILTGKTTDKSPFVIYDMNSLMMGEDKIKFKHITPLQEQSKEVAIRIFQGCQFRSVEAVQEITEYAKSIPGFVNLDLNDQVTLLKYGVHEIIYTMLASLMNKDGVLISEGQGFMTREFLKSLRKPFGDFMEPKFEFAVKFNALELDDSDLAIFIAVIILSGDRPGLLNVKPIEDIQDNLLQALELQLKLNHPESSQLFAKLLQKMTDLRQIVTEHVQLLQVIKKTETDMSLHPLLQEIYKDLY
How it was run: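 Step one: plate 3000 HEK293 UAS-bla cells per well in medium with 1% stripped serum and hold 6-6.5 h at 37 C. Step two: add compound and 50 nM agonist for 16 h. Step three: CCF4 loading, fluorescence read.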

[15] = target: Glucocorticoid receptor (Homo sapiens) (UniProt P04150); assay: qHTS assay for small molecule agonists of glucocorticoid receptor signaling (AID 588532; active means well fitted curve in the direction sought with a large enough effect in the signal ratio, with a control signal flat; inconclusive means small, poorly fitted or top-dose-only effect, or a change in a side signal; inactive means no such curve, though single readings can be large or run the other way; the % refers to the signal ratio); conditions: HeLa MMTV-bla, beta-lactamase ratio, agonist, 18 h; stronger effect = higher value; percent of dexamethasone control, DMSO zero
How it was run: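 MMTV-bla HeLa beta-lactamase reporter cells in 1% charcoal/dextran FBS medium, compounds up to 92 uM for 18 h at 37 C, CCF4 readout; normalized to 0.1 uM dexamethasone (100%), EC50 and efficacy from Hill fits.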

O=C(O)c1nn(Cc2ccc(Cl)cc2Cl)c2ccccc12
outcome [1]: inactive

COc1ccc(C(=O)N2CCCC2=O)cc1
outcome [1]: inactive

CC[C@H]1CN2CCc3cc(OC)c(OC)cc3[C@@H]2C[C@@H]1C[C@H]1NCCc2cc(OC)c(OC)cc21
Potency [2]: 0.282 µM (active)

COC(=O)C1=C(C)NC(C)=C(C(=O)OC)C1c1ccccc1[N+](=O)[O-]
Potency [2]: 11.2 µM (active) | Potency [3]: 31.6 µM (active)

NC(N)=NC(=O)c1nc(Cl)c(N)nc1N
Potency [4]: inactive

CN1CCc2cc(Cl)c(O)cc2[C@H]2c3ccccc3CC[C@@H]21
Potency [5]: inactive

CN(C)CC/C=C1\c2ccccc2Sc2ccc(Cl)cc21
Potency [5]: inactive

CNC(=O)Oc1cccc2ccccc12
Potency [5]: inactive | Potency [4]: inactive | Potency [6]: inactive | Potency [7]: inactive | activation [8]: -1.5% (inactive) | outcome [9]: inactive | max response [10]: 25.4% | Potency [11]: inactive | outcome [12]: inactive | outcome [13]: inactive

CCCCCCCCCCCC[N+](C)(C)CCOc1ccccc1
Potency [5]: 79.4 µM (active) | Potency [4]: 12.6 µM [inconclusive] (active) | outcome [12]: inactive | outcome [13]: inactive

COP(=O)(OC)OC=C(Cl)Cl
Potency [5]: inactive | Potency [4]: inactive | Potency [6]: inactive | max response [10]: 3.66% and 4.74% and -42.4% | Potency [11]: inactive

CCC1(c2ccccc2)CCC(=O)NC1=O (centres undefined)
Potency [5]: inactive

CCOC(=O)NC(O)C(Cl)(Cl)Cl (centres undefined)
Potency [5]: inactive

OC(O)C(Cl)(Cl)Cl
Potency [5]: inactive

CCC1(CC)C(=O)NC(=O)NC1=O
Potency [5]: inactive

Oc1c(Br)cc(Br)cc1Br
Potency [5]: inactive | Potency [4]: inactive | Potency [6]: inactive | max response [10]: 18.5% | Potency [11]: inactive | Potency [14]: inactive

c1cc2c(c(N3CCNCC3)c1)OCCO2
Potency [5]: inactive

CCN(CC)CCOC(=O)C(C)(c1ccccc1)c1ccccc1
Potency [5]: inactive

OC(c1ccccc1)(c1ccccc1)C1CCNCC1
Potency [5]: inactive

c1ccc2nc(N3CCNCC3)ccc2c1
Potency [5]: inactive | outcome [1]: inactive

CC(C)[N+](C)(CCC(C(N)=O)(c1ccccc1)c1ccccc1)C(C)C
Potency [5]: inactive

CN(C)C(=S)SSC(=S)N(C)C
Potency [5]: inactive | Potency [4]: inactive | Potency [6]: inactive | activation [8]: 3.15% (inactive) | activation [15]: 0.667% (inactive) and -2.28% (inactive) | Potency [3]: inactive | max response [10]: 11.3% | Potency [11]: inactive | outcome [13]: inactive

O=c1n(Cl)c(=O)n(Cl)c(=O)n1Cl
Potency [5]: inactive | Potency [4]: inactive | activation [15]: 0.274% (inactive) | Potency [3]: inactive | outcome [9]: inactive | Potency [14]: inactive | outcome [12]: inactive | outcome [13]: inactive

ClC1=C(Cl)C2(Cl)C(CBr)CC1(Cl)C2(Cl)Cl (centres undefined)
Potency [5]: inactive

COCC(=O)N(c1c(C)cccc1C)C(C)C(=O)OC (centres undefined)
Potency [5]: inactive | Potency [4]: inactive | Potency [7]: inactive | activation [8]: 3.52% (inactive) | outcome [9]: inactive | max response [10]: -19% | Potency [11]: inactive | Potency [14]: inactive | outcome [12]: inactive | outcome [13]: inactive

NCc1cccnc1
Potency [5]: inactive

CCN(CC)C(C)C(=O)c1ccccc1 (centres undefined)
Potency [5]: inactive

CNC(=O)NC(O)C(Cl)(Cl)Cl (centres undefined)
Potency [5]: inactive

Clc1ccc(C(OCCN2CCCCC2)c2ccccc2)cc1 (centres undefined)
Potency [5]: inactive

O=C1NCN(c2ccccc2)C12CCN(CCCOc1ccc(F)cc1)CC2
Potency [5]: inactive | outcome [1]: inactive

COc1ccc(CN2CCNCC2)c(OC)c1OC
Potency [5]: inactive

C[C@H]1C(=O)O[C@@H]2CCN3CC=C(COC(=O)[C@](C)(O)[C@]1(C)O)[C@H]23
Potency [5]: inactive | Potency [4]: inactive | Potency [6]: inactive | Potency [7]: inactive | activation [8]: 2.9% (inactive) | activation [15]: 8.93% (inactive) | Potency [3]: inactive | outcome [9]: inactive | Potency [14]: inactive | outcome [12]: inactive | outcome [13]: inactive

C[C@]12C=CC(=O)C=C1CC[C@@H]1[C@@H]2CC[C@@]2(C)[C@H]1CC[C@]2(C)O
Potency [5]: inactive

C[N+]1(CCC(C(N)=O)(c2ccccc2)c2ccccc2)CCCCC1
Potency [5]: inactive

CCNc1nc(Cl)nc(NCC)n1
Potency [5]: inactive | Potency [6]: inactive | Potency [7]: inactive | activation [8]: -2% (inactive) | activation [15]: 3.33% (inactive) | Potency [3]: inactive | Potency [14]: inactive | outcome [12]: inactive | outcome [13]: inactive

CN1C(=O)[C@@H](NC(=O)c2cc3ccccc3[nH]2)N=C(c2ccccc2)c2ccccc21
Potency [5]: inactive

O=C(CCCN1CCC(n2c(=O)[nH]c3ccccc32)CC1)c1ccc(F)cc1
Potency [5]: inactive

CCCCCCCCCCCCCCCC[n+]1ccccc1
Potency [5]: 20 µM (active)

CC(C)C(Br)C(=O)NC(N)=O (centres undefined)
Potency [5]: inactive
